{"source": "ChEMBL document CHEMBL4513216", "about": "“Probing the Open Global Health Chemical Diversity Library for Multistage-Active Starting Points for Next-Generation Antimalarials” (ACS Infect Dis, 2020)", "note": "Hit rate of the full screen: of about 69,000 compounds, about 8,600 (12%) showed an effect of 50% or more. The list comes from a sample in which strong results are over-represented; it also holds similar structures and randomly drawn compounds.", "data": [{"tested_on": "Plasmodium berghei", "assay": "Screen against P. berghei liver stage (PbLuc), transformed with Luciferase, at 10uM", "type": "functional, HepG2", "details": "tested at 10 uM", "units": {"INHIBITION": "%"}, "values": [{"smiles": "CCSc1nnc([C@@H](N)CC(C)C)o1", "INHIBITION": -4.56}, {"smiles": "Cc1nc(CCC(=O)NC2CCC2)cc(C2CCCNC2)n1", "note": "(stereo unspecified)", "INHIBITION": 26.8}, {"smiles": "Cn1ccnc1-c1cn(CCCc2csc(N)n2)nn1", "INHIBITION": 17.5}, {"smiles": "O=C(c1ccnnc1)N1C[C@H](OCC2CCOCC2)[C@H]2OCCC[C@H]21", "INHIBITION": 4.68}, {"smiles": "O=C(O)C1CN(c2cccc(Cl)c2)CCO1", "note": "(stereo unspecified)", "INHIBITION": -6.92}, {"smiles": "COc1cccc(CN(Cc2ccco2)Cc2cnc(C)n2C)c1", "INHIBITION": 65.7}, {"smiles": "CCn1ncc2c1C(COCC1CC1)CN(S(=O)(=O)N(C)C)C2", "note": "(stereo unspecified)", "INHIBITION": 35.1}, {"smiles": "CSc1nccc(N2CCC(NCc3ccc4c(c3)OCO4)CC2)n1", "INHIBITION": 57.4}, {"smiles": "COc1ccc(CN2CC(O)CN(C(=O)OCC(C)C)CC2=O)cc1", "note": "(stereo unspecified)", "INHIBITION": 15.4}, {"smiles": "Cc1cnc(C(=O)NCc2ccnc(N(C)C)c2)cn1", "INHIBITION": 11.6}, {"smiles": "CCC(NC(=O)c1cccc(N2CCCC2=O)c1)c1ccc(OC)cc1", "note": "(stereo unspecified)", "INHIBITION": 52.6}, {"smiles": "Cc1cc(C(=O)N2CCS(=O)(=O)CC2)c(C)o1", "INHIBITION": -9.21}, {"smiles": "CCC1CN(CC(=O)NCCN2CCCCCC2)c2ccccc2S1", "note": "(stereo unspecified)", "INHIBITION": 0.87}, {"smiles": "O=c1ccc2c(n1Cc1cccnc1)CCN(C1CCOC1)CC2", "note": "(stereo unspecified)", "INHIBITION": 39.4}, {"smiles": "Cc1cc(N2CCN(c3nc4ccccc4cc3CO)CC2)nc(C)n1", "INHIBITION": 48.8}, {"smiles": "CNc1cncc(C2CCN(C(=O)c3coc(C)n3)CC2)n1", "INHIBITION": 58}, {"smiles": "COc1ccc2c(c1)C(C(=O)NCCN1CCOC1=O)CC(=O)N2", "note": "(stereo unspecified)", "INHIBITION": 34.9}, {"smiles": "CCC1CN(CC(=O)Nc2sccc2C#N)CCO1", "note": "(stereo unspecified)", "INHIBITION": 17}, {"smiles": "COc1ccccc1N1CCN(C(=O)Cn2nc(C)c(Cl)c2C)CC1", "INHIBITION": -29.2}, {"smiles": "CCc1ccc(CCn2cnc(C#N)n2)cc1", "INHIBITION": 37.4}, {"smiles": "COc1ncc(-c2cc(-c3ccn(C)c3)nc(N)c2C#N)cn1", "INHIBITION": 29.4}, {"smiles": "CCCc1nnsc1C(=O)N1CCCC1(C)C(=O)N1CCOCC1", "note": "(stereo unspecified)", "INHIBITION": -53.1}, {"smiles": "O=C(NCC1CC[C@@H]2[C@@H]1OCCN2Cc1cccs1)c1ccco1", "note": "(stereo partly specified)", "INHIBITION": 12.1}, {"smiles": "N#CCCN(C(=O)CN1CCCC1Cc1ccccc1)c1ccccc1", "note": "(stereo unspecified)", "INHIBITION": 38.5}, {"smiles": "Cc1cc(C(=O)N2CCCC(c3cc(=O)nc4n3CCC4)C2)on1", "note": "(stereo unspecified)", "INHIBITION": 20.6}, {"smiles": "Cc1csc(C(C#N)C(=O)NCc2cccnc2)n1", "note": "(stereo unspecified)", "INHIBITION": 26.5}, {"smiles": "CCC(CO)N(Cc1cccc(-n2cccn2)c1)Cc1cccs1", "note": "(stereo unspecified)", "INHIBITION": 53.2}, {"smiles": "CCOCC1CCN(C(=O)Nc2ccc(-c3csnn3)cc2)C1", "note": "(stereo unspecified)", "INHIBITION": 60}, {"smiles": "CCNc1ccnc(NC2CCN(CC(N)=O)CC2)n1", "INHIBITION": -9.92}, {"smiles": "O=C1CCC(c2nc(C3CCN(C(=O)Cc4cccs4)CC3)no2)N1", "note": "(stereo unspecified)", "INHIBITION": -31.1}, {"smiles": "COC(=O)C1CCN(C(=O)Cn2ccc(-c3ccsc3)n2)CC1", "INHIBITION": -46.4}, {"smiles": "CCC(=O)c1ccc(OCC(=O)NC(C)Cc2cc(C)n[nH]2)cc1", "note": "(stereo unspecified)", "INHIBITION": 27.6}, {"smiles": "Cc1ccc([C@]2(O)CC[C@H]3CN(Cc4ccccc4F)C[C@H]32)nc1", "INHIBITION": -18.2}, {"smiles": "CC(=O)N1CCC2(CCN(C(=O)c3ccc(F)c(C(F)(F)F)c3)C2)C1", "note": "(stereo unspecified)", "INHIBITION": 17.1}, {"smiles": "CC(=O)N1CCC(Cc2cnc(-c3c(C)nn(C)c3C)cn2)C1", "note": "(stereo unspecified)", "INHIBITION": 33.5}, {"smiles": "Cc1noc(CN2CCN(c3cncc(Cl)n3)CC2)n1", "INHIBITION": 5.05}, {"smiles": "COc1ccc(CN(Cc2c[nH]cn2)CC2CCCO2)c(OC)c1", "note": "(stereo unspecified)", "INHIBITION": 25.6}, {"smiles": "COc1c(C)cnc(CN2CCCCC2Cn2nc(C)nc2C)c1C", "note": "(stereo unspecified)", "INHIBITION": 6.14}, {"smiles": "CN(C)S(=O)(=O)N1CCCC1c1cccc(-n2ccnc2)n1", "note": "(stereo unspecified)", "INHIBITION": 33.7}, {"smiles": "CC(=O)c1cccc(OCCCC(=O)N(C)CC(N)=O)c1", "INHIBITION": -25.1}, {"smiles": "CCCN1CCC(NC(=O)c2csc(C)c2-c2ccccc2)CC1", "INHIBITION": 81.5}, {"smiles": "COc1ccccc1CN(Cc1cccnc1)CC1CCCO1", "note": "(stereo unspecified)", "INHIBITION": 42.6}, {"smiles": "CC(C)C(=O)N1CCN(c2ncnc3cc4c(cc23)OCCO4)CC1", "INHIBITION": 2.69}, {"smiles": "CCCOc1ccc(Cl)cc1CNc1ncnc2oc(C)nc12", "INHIBITION": 45.4}, {"smiles": "Cc1n[nH]c(C)c1C1CCCN1C(=O)NCC(=O)NC(C)(C)C", "note": "(stereo unspecified)", "INHIBITION": 43.3}, {"smiles": "CS(=O)(=O)N1CCOC2(CCCN(c3cnccn3)C2)C1", "note": "(stereo unspecified)", "INHIBITION": -14}, {"smiles": "CN(Cc1cc(Cl)ccc1Cl)Cc1ncnn1C", "INHIBITION": 15.9}, {"smiles": "CN(C)C(=O)CNC(=O)c1nc(C2CC2)n(-c2ccccc2Cl)n1", "INHIBITION": -20.8}, {"smiles": "O=C(NC1CC1)c1cc(C(F)(F)F)cc(C(F)(F)F)n1", "INHIBITION": -14.3}, {"smiles": "COCCN1CCN(Cc2c(C)noc2C)Cc2ccc(C)nc21", "INHIBITION": 33}, {"smiles": "CS(=O)(=O)c1cccc(OCC(=O)N2CCCC2c2ccccc2Cl)c1", "note": "(stereo unspecified)", "INHIBITION": 85.2}, {"smiles": "CN1CCN(C(=O)c2cccn2C)c2ccccc2C1", "INHIBITION": -39.2}, {"smiles": "O=S(=O)(C1CC1)N1CCO[C@H]2[C@H](Oc3cccnc3)CC[C@@H]21", "INHIBITION": -21.1}, {"smiles": "CCC(C)(COc1ncccc1Cl)NCC(=O)NC1CCCCC1", "note": "(stereo unspecified)", "INHIBITION": 68.5}, {"smiles": "Cc1cc(NCc2ccccc2CN2CCCCC2)n2ncnc2n1", "INHIBITION": 54.4}, {"smiles": "Cc1cc(C(=O)N2CC[C@@H]3CN(c4ncccn4)CCO[C@@H]3C2)c(C)o1", "INHIBITION": 33.5}, {"smiles": "Cc1nc(N2CCOCC2)nc2c1CN(C(=O)C(C)C)CC2", "INHIBITION": 5.04}, {"smiles": "Cc1cnc(-c2nc(NC3CC3)ncc2-c2onc(C)c2C)cn1", "INHIBITION": 0.301}, {"smiles": "COc1cnc(C2(O)CCN(C(=O)c3cccnc3)CC2)c(OC)n1", "INHIBITION": 60.8}, {"smiles": "CCc1nnc(CN2CCCC(Cn3nc(C)nc3C)C2)o1", "note": "(stereo unspecified)", "INHIBITION": 44.9}, {"smiles": "CCC(CNC(=O)c1ccc(=O)[nH]n1)N1CCc2ccccc2C1", "note": "(stereo unspecified)", "INHIBITION": 28.5}, {"smiles": "O=C(Nc1ccc2c(c1)OCO2)c1ccc(N2CCCC2)nn1", "INHIBITION": 43.8}, {"smiles": "COCc1nc(CNC2CCC3(CCNCC3)CC2)no1", "INHIBITION": 12.1}, {"smiles": "CC(C)=CCN1CCN(Cc2nccn2C)C(C)C1", "note": "(stereo unspecified)", "INHIBITION": 35.77}, {"smiles": "O=C1[C@H]2CN(S(=O)(=O)c3ccccc3)C[C@H]2CN1Cc1cccnc1", "INHIBITION": -29}, {"smiles": "Cc1cc(-c2cnc(NCc3cccnc3)nc2C(C)C)on1", "INHIBITION": 69.4}, {"smiles": "O=C(c1ccnnc1)N1CCN(Cc2cccnc2)c2ncccc2C1", "INHIBITION": -39.9}, {"smiles": "CN(C)CCCN(Cc1ccco1)Cc1ccnn1C1CCCCO1", "note": "(stereo unspecified)", "INHIBITION": -0.232}, {"smiles": "Cc1noc(NC(=O)c2ccc(C#N)cc2)n1", "INHIBITION": -0.96}, {"smiles": "O=C(COCC1CC[C@H]2[C@H](CCN2c2ncccn2)O1)N1CCCC1", "note": "(stereo partly specified)", "INHIBITION": 7.31}, {"smiles": "Cc1ccc(-c2nnc(CN3CCn4c(nnc4C4CC4)C3)o2)cc1", "INHIBITION": 52.3}, {"smiles": "COC1CCN(C(=O)C2CC(=O)N(c3ccccc3Br)C2)CC1", "note": "(stereo unspecified)", "INHIBITION": 61.7}, {"smiles": "CN(C)CC1CN(Cc2coc(-c3ccccc3)n2)CCO1", "note": "(stereo unspecified)", "INHIBITION": -3.2}, {"smiles": "Nc1cnn(CC(=O)N2CCCCC2)c1", "INHIBITION": 34}, {"smiles": "FC1(F)CCN(Cc2cccnc2)CC12CCN(c1ccccc1)C2", "note": "(stereo unspecified)", "INHIBITION": 92.8}, {"smiles": "Cc1nc2cc(OCc3nc(C(=O)NC(CO)CO)co3)ccc2s1", "INHIBITION": 29.4}]}]}
